Measured values taken from PubChem BioAssay (NCI).
Compounds without any hit were thinned out: in the full panel of roughly 83,000, 20% have a hit.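 Results are percent growth after 48 hours of single-concentration exposure. 100 means growth as in untreated cells, lower positive values show inhibition; negative values down to -100 show cell death.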 Unmarked numbers belong to inactive results. Activity calls are given as the source filed them. How the source made its calls: active means growth percent below 10; inactive means the rest.

Experiments:
Assay in all cases: NCI-60 one-dose screen, 48 h (100 = growth as untreated, 0 = no growth, -100 = all killed)
Details in all cases: 10 µM unless noted
[1] = system: NCI-H23 lung
[2] = system: NCI-H226 lung
[3] = system: NCI-H322M lung
[4] = system: HOP-62 NSCLC
[5] = system: NCI-H460 lung
[6] = system: A549/ATCC NSCLC
[7] = system: 786-0 renal
[8] = system: COLO 205 colon
[9] = system: DU-145 prostate
[10] = system: K-562 leukemia
[11] = system: MALME-3M melanoma
[12] = system: MDA-MB-231 breast
[13] = system: RXF 393 renal
[14] = system: SF-268 CNS
[15] = system: SF-295 CNS
[16] = system: SF-539 CNS
[17] = system: UACC-257 melanoma
[18] = system: M14 melanoma

Row | SMILES | growth [1] [%] | growth [2] [%] | growth [3] [%] | growth [4] [%] | growth [5] | growth [6] [%] | growth [7] | growth [8] | growth [9] [%] | growth [10] [%] | growth [11] [%] | growth [12] [%] | growth [13] | growth [14] [%] | growth [15] | growth [16] [%] | growth [17] | growth [18]
1 | COc1cccc(-c2cc(-c3cc4ccccc4oc3=O)nc(N)n2)c1 | 101 | 91.2 | 123 | 97.7 | 102% | 95 | 101% | 108% | 112 | 99 | 121 | 90.4 | 108% | 101 | 125% | 132 | 108% | 100%
2 | O=C(Nc1ccc(-n2cc(-c3ccncc3)c(-c3ccc(Cl)c(O)c3)n2)cc1)Nc1cc(C(F)(F)F)cc(C(F)(F)F)c1 | 15.4 | 42 | 41.9 | 14 | 5.79% (active) | 17.6 | -60.1% (active) | -55.2% (active) | 36.4 | 17.6 | 12 | 21.5 | -11.2% (active) | 25.9 | -5.6% (active) | 30.3 | 8.73% (active) | 6.9% (active)
3 | CCCC[N+](C)(N)CCCC | 112 | 105 | 103 | 97.6 | 102% | 103 | 97.1% | 122% | 111 | 103 | 107 | 108 | 115% | 112 | 94.5% | 101 | 106% | 100%
4 | O=C1CCNC1 | 111 | 103 | 96.5 | 108 | 109% | 101 | 96.1% | 112% | 103 | 108 | 108 | 101 | 105% | 111 | 108% | 102 | 95.8% | 105%
5 | COC(=O)/C=C1/CCCCC1(C)C(=O)OC (centres undefined) | 109 | 102 | 105 | 105 | 107% | 101 | 96.4% | 120% | 112 | 103 | 109 | 110 | 106% | 110 | 120% | 119 | 98.4% | 101%
6 | O=C(CCl)NC1c2ccccc2Oc2ccccc21 | 70.4 | 98.1 | 97.9 | 75.5 | 64.8% | 71.7 | 77.2% | 103% | 65.5 | 45.6 | 74.1 | 60.7 | 80.1% | 64.4 | 81.2% | 82.4 | 63.6% | 77.8%
7 | S=C(N/N=C/c1cc(Cl)cc(Cl)c1)NC12CC3CC(CC(C3)C1)C2 | 97.8 | 79.6 | 62.2 | 78.2 | 34.4% | 45 | 71% | 68.8% | 77.4 | 79.5 | 54.6 | 52.6 | 67.2% | 64.6 | 35.1% | 68.9 | 83% | 89%
8 | COc1cc(-c2nn(-c3ccc(NC(=O)c4cc(Cl)cc(Cl)c4)cc3)cc2-c2ccncc2)ccc1Cl | 88 | 107 | 104 | 56.9 | 54.8% | 73 | 16.7% | 101% | 96.9 | 23.4 | 104 | 80.9 | -17.1% (active) | 76.9 | -1.01% (active) | 60.2 | 102% | 62.9%
